A word on the inhibition: it is the drop in the measured response relative to a control, in per cent.

We go through four compounds from ChEMBL document CHEMBL1961873, “Compounds: GSK PKIS; Assays: Nanosyn kinase panel” (2012).

Experiment [1] deals with T1, Serine/threonine-protein kinase Nek9 (Homo sapiens) (UniProt Q8TD19).
T1 sequence (whole entry): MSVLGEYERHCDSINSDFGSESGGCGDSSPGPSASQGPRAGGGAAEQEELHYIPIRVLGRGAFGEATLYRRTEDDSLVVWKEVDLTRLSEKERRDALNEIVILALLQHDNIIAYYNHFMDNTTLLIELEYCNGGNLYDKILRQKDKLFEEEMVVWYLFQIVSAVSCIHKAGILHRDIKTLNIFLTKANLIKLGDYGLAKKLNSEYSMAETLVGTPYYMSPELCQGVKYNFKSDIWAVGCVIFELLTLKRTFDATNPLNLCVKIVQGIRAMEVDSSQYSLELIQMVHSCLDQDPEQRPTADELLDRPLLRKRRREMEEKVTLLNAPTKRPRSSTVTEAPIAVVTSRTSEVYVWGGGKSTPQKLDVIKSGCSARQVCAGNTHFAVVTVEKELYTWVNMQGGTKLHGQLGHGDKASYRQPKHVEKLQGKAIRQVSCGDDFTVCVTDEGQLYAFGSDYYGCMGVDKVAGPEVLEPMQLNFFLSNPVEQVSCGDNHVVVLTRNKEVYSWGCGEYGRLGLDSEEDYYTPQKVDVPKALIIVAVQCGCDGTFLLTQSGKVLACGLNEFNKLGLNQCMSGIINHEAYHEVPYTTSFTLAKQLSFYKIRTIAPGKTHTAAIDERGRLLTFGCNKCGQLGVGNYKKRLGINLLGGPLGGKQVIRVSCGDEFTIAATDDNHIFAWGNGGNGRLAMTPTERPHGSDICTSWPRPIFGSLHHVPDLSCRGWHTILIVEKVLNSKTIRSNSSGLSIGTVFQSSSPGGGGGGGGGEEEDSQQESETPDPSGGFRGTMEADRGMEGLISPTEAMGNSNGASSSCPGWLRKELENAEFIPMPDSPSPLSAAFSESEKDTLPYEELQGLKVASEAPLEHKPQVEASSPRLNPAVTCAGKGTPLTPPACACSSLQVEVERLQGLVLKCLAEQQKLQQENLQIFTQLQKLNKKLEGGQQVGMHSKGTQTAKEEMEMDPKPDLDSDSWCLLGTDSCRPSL
Conditions: at 1 µM.

In experiment [2] the target is Serine/threonine-protein kinase PLK1 (Homo sapiens) (UniProt P53350). The conditions noted are these: at 0.1 µM.
Experiment [3] has the same target. Conditions: at 1 µM.
For experiment [4], the target named is T2, Dual specificity protein kinase TTK (Homo sapiens) (UniProt P33981).
T2 sequence (whole entry): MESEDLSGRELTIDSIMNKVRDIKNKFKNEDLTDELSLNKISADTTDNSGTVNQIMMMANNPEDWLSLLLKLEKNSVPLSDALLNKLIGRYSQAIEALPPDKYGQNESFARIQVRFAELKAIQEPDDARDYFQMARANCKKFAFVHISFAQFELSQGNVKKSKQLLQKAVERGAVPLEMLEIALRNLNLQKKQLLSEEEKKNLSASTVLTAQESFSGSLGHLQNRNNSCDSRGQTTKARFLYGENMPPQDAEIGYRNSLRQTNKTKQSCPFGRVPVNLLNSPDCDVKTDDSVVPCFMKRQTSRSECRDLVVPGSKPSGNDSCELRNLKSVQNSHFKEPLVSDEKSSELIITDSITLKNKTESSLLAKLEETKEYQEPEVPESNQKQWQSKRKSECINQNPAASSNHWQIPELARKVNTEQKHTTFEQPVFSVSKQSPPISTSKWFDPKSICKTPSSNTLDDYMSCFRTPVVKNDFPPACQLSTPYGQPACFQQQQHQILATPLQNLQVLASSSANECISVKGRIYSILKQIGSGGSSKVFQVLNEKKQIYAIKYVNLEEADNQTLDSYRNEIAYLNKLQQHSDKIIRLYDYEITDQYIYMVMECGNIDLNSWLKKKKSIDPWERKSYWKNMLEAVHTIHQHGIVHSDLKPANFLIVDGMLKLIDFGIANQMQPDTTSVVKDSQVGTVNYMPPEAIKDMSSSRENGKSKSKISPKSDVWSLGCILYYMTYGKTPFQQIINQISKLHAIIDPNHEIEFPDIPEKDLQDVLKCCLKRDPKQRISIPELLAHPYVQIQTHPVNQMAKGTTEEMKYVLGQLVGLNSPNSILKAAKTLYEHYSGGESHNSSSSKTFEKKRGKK
Conditions: at 0.1 µM.

Experiment [5] relates to T3, Receptor-type tyrosine-protein kinase FLT3 (Homo sapiens), P36888 [D835Y].
T3 sequence (whole entry): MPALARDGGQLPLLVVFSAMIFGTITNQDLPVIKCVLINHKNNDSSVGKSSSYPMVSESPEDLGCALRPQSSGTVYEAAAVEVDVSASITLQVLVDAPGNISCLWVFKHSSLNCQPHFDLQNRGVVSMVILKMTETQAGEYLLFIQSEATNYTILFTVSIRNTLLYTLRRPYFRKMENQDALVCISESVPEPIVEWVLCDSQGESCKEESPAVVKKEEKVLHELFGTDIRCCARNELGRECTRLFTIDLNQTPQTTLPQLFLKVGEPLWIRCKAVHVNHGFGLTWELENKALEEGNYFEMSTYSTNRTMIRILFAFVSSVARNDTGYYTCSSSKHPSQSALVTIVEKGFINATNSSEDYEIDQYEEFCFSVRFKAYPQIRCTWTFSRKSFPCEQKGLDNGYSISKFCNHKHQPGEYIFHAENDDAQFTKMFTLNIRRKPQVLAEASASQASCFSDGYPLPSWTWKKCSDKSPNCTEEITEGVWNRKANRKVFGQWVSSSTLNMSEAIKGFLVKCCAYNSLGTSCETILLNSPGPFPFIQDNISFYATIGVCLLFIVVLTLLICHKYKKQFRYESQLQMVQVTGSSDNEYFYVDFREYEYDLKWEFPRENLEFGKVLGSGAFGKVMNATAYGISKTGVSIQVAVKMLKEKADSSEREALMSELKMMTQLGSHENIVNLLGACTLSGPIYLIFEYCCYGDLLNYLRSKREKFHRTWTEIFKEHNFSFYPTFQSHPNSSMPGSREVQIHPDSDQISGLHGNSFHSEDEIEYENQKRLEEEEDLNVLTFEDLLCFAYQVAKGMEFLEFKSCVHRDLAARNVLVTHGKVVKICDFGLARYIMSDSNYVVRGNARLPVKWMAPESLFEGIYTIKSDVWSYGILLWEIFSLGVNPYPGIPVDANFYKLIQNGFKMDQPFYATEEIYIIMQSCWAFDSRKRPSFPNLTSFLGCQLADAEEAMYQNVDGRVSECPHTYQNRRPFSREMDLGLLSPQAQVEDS
Conditions: at 1 µM.

Experiment [6] has as its target Vascular endothelial growth factor receptor 3 (Homo sapiens) (UniProt P35916). Conditions: at 0.1 µM.
The target is the same in experiment [7]. Conditions: at 1 µM.
The target in experiment [8] is Macrophage colony-stimulating factor 1 receptor (Homo sapiens) (UniProt P07333). The conditions noted are these: at 0.1 µM.
The target is the same in experiment [9]. The conditions noted are these: at 1 µM.
Experiment [10] deals with Tyrosine-protein kinase Fyn (Homo sapiens) (UniProt P06241). The conditions noted are these: at 0.1 µM.
Experiment [11] has the same target. Conditions: at 1 µM.
In experiment [12] the target is Tyrosine-protein kinase HCK (Homo sapiens) (UniProt P08631). Conditions: at 0.1 µM.
Experiment [13] has the same target. The conditions noted are these: at 1 µM.
Experiment [14] addresses Insulin-like growth factor 1 receptor (Homo sapiens) (UniProt P08069). The conditions noted are these: at 0.1 µM.
In experiment [15] the target is Insulin receptor (Homo sapiens) (UniProt P06213). Conditions: at 0.1 µM.
Experiment [16] shares this target. The conditions noted are these: at 1 µM.
Experiment [17] deals with Insulin receptor-related protein (Homo sapiens) (UniProt P14616). Conditions: at 0.1 µM.
The target is the same in experiment [18]. The conditions noted are these: at 1 µM.
In experiment [19] the target is T4, Tyrosine-protein kinase ITK/TSK (Homo sapiens) (UniProt Q08881).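 Further: mean percent inhibition of ITK from the GSK PKIS screen.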
T4 sequence (whole entry): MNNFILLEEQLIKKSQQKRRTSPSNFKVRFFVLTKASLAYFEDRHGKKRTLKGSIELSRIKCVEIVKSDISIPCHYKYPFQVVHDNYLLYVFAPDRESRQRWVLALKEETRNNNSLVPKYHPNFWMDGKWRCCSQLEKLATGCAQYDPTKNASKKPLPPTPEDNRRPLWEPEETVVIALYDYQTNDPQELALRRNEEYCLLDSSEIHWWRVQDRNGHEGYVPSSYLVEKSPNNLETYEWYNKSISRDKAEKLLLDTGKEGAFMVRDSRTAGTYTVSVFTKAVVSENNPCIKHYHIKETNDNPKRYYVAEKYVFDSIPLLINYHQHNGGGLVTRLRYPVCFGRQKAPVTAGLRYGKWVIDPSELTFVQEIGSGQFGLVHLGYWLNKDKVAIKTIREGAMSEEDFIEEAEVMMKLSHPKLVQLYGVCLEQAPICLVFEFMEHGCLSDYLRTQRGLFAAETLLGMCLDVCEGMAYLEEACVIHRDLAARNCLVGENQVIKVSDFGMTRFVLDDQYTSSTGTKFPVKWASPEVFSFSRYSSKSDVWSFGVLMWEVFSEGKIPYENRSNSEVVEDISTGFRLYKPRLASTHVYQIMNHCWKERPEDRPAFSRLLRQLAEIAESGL
Conditions: at 0.1 µM.

Experiment [20] has as its target Insulin-like growth factor 1 receptor (Homo sapiens) (UniProt P08069). Conditions: at 1 µM.

Sequence of Vascular endothelial growth factor receptor 3 (Homo sapiens) (P35916 whole entry): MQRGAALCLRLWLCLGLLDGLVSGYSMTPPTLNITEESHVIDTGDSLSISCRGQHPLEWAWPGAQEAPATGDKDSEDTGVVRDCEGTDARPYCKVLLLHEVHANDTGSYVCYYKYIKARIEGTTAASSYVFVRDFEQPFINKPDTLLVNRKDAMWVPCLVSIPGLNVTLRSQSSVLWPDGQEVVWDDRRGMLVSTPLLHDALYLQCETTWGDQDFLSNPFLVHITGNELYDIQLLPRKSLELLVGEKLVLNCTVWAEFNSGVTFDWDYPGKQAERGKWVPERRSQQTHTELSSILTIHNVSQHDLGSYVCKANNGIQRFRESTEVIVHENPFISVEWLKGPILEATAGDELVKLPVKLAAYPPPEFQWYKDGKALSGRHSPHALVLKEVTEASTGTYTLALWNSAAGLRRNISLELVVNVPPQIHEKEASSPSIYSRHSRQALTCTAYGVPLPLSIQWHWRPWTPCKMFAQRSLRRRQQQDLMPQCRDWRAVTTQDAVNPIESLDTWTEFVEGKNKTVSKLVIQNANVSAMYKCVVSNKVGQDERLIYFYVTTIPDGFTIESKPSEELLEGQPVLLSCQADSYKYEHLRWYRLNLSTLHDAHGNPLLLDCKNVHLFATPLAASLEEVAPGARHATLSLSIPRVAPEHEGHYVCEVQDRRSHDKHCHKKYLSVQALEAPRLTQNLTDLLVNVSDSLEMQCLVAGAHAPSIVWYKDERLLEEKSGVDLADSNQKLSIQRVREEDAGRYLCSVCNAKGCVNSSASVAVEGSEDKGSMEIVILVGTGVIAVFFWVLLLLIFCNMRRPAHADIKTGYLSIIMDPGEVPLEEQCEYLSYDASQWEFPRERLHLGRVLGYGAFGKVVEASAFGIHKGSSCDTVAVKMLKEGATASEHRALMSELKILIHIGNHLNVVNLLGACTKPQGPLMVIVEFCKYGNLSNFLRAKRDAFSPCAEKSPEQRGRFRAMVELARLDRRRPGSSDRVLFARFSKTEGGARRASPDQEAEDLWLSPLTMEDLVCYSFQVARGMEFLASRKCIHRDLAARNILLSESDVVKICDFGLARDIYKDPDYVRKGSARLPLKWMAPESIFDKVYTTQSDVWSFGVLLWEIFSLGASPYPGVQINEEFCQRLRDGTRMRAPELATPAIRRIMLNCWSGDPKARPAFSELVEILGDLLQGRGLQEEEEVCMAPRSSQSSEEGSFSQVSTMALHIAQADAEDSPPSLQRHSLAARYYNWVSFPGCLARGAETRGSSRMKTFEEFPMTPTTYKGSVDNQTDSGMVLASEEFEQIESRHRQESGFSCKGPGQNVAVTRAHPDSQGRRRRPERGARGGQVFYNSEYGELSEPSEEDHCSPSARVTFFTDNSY
Sequence of Serine/threonine-protein kinase PLK1 (Homo sapiens) (P53350 whole entry): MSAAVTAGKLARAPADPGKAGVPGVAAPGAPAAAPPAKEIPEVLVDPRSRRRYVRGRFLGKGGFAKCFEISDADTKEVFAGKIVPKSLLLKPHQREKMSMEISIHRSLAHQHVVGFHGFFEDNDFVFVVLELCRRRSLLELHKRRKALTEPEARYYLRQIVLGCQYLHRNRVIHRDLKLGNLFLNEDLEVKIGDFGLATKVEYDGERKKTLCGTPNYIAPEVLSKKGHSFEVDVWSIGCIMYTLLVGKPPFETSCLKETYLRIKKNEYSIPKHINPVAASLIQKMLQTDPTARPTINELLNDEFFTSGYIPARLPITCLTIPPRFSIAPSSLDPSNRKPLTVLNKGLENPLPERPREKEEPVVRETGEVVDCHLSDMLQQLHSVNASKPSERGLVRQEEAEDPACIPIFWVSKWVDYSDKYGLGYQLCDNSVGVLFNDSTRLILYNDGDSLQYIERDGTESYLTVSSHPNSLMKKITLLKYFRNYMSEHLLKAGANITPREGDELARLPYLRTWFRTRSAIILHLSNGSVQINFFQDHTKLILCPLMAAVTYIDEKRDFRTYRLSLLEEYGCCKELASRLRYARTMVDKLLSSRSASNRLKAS
Sequence of Insulin-like growth factor 1 receptor (Homo sapiens) (P08069 31-736 limits assumed): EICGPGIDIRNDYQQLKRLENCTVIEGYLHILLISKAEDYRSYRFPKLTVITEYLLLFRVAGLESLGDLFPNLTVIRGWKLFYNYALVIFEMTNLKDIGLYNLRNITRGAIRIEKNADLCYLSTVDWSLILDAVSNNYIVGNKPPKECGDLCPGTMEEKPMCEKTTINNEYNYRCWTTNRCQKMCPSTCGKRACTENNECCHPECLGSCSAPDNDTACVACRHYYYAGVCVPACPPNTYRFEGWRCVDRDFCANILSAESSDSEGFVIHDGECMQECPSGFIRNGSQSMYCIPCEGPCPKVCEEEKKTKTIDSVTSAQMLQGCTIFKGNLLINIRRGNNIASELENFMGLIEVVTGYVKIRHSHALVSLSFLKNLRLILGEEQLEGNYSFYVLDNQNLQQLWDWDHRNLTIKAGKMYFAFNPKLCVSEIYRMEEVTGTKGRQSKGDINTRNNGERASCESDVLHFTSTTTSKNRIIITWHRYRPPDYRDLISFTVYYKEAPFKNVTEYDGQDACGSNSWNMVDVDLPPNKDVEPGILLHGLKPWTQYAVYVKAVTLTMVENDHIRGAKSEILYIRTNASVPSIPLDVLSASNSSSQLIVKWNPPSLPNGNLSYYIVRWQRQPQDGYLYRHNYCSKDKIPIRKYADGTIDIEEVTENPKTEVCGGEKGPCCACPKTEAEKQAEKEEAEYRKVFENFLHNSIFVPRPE
Sequence of Insulin-like growth factor 1 receptor (Homo sapiens) (P08069 741-1367 limits assumed): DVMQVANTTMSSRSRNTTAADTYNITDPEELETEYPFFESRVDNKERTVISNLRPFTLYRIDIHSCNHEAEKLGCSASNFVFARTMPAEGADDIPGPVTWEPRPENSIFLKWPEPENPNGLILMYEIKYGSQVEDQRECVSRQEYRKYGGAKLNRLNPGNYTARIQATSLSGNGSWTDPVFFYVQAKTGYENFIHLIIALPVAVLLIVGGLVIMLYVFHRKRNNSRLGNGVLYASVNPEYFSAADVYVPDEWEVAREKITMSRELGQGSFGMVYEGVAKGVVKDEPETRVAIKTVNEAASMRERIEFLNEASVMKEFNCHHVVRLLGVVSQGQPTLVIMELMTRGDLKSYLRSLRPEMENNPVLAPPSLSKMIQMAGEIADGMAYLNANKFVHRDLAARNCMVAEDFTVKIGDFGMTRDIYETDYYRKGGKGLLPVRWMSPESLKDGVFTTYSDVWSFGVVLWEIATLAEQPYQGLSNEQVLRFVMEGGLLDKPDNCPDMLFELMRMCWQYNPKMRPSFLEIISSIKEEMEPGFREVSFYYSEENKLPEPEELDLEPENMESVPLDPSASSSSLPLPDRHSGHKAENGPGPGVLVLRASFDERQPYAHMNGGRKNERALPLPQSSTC
Sequence of Macrophage colony-stimulating factor 1 receptor (Homo sapiens) (P07333 whole entry): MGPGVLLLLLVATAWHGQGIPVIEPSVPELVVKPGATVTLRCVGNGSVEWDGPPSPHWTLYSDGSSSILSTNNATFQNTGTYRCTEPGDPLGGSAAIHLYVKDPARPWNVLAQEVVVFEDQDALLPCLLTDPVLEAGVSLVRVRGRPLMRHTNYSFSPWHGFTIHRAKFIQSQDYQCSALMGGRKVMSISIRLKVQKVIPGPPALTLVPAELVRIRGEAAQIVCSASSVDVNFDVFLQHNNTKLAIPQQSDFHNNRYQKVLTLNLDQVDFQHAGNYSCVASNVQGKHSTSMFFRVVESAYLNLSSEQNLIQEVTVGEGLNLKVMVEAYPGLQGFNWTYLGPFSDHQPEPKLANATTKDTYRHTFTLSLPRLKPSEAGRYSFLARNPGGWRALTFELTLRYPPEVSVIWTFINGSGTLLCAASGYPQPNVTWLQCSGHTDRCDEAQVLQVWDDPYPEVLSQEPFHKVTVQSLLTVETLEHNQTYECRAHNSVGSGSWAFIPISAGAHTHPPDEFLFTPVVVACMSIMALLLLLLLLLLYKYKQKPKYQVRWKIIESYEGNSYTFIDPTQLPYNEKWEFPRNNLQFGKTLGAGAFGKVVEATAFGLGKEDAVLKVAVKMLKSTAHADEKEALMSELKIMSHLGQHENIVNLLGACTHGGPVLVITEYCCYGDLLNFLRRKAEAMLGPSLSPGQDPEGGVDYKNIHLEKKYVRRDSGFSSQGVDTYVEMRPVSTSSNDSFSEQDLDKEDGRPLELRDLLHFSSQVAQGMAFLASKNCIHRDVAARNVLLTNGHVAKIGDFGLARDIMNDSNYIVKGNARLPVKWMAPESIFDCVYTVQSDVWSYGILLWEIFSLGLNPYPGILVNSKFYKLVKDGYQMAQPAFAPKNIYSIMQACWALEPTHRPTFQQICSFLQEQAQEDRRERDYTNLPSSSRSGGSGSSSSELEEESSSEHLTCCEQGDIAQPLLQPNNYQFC
Sequence of Tyrosine-protein kinase Fyn (Homo sapiens) (P06241 2-537 limits assumed): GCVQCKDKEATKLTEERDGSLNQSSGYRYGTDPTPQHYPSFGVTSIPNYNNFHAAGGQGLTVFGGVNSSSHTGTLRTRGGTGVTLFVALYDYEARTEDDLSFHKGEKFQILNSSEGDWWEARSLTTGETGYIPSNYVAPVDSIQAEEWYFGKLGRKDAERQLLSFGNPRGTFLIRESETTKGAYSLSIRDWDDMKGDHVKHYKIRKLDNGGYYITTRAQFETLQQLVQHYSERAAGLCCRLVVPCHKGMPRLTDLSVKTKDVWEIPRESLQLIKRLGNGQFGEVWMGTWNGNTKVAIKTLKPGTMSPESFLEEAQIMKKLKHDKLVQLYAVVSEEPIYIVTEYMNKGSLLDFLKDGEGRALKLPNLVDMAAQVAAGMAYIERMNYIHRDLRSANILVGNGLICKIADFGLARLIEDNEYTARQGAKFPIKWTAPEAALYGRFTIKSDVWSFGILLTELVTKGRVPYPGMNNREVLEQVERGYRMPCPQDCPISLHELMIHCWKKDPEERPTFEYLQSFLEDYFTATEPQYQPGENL

For the compound `Clc1ccc(CNc2nccc(-c3cnn4ncccc34)n2)cc1`, the inhibition in [1] was -2.99%; in experiment [2], 2.4%; in [3], 2.85%; in experiment [4], 0.13%; in experiment [5], 2.01%; in [6] it was -1.51%. The inhibition was 1.12% in experiment [7]; 1.45% in [8]; 10.5% in experiment [9]; -1.29% in experiment [10]; 0.07% in experiment [11]; 5.97% in [12]. Further, the inhibition in [13] came out at 5.79%; in [14], 2.48%; in experiment [15], 0.04%; in experiment [16], 1.97%; in [17] it was 2.17%; in experiment [18], 2.19%. Besides, the inhibition in experiment [19] amounted to 0%.
As for `Fc1ccc(-c2ncn(C3CCNCC3)c2-c2ccnc(Oc3ccc(F)c(F)c3)n2)cc1`, the inhibition is 6.01% in experiment [1]; 3.45% in experiment [2]; 2.6% in experiment [3]; 10.3% in [4]; -6.12% in [5]; -4.95% in experiment [6]. Also, the inhibition is -7.54% in [7]; 1.11% in experiment [8]; 7.56% in experiment [9]; -4.18% in experiment [10]; -4.44% in experiment [11]; 5.11% in [12]. Further, the inhibition in experiment [13] was 4.68%; in experiment [20] it was -4.9%; in experiment [15], -2.06%; in experiment [16], 0.24%; in [17], 3.04%; in experiment [18], 2.75%. In addition, the inhibition in experiment [19] was -3.95%.
Consider `COc1ccc2ncn(-c3cc(O[C@H](C)c4ccccc4Cl)c(C(N)=O)s3)c2c1`, for which the inhibition is 83.7% in [1]; 6.36% in [4]; 2.74% in experiment [5]; -5.28% in [6]; 4.48% in [7]; 3.05% in [8]. In addition, the inhibition in experiment [9] was 14.4%; in experiment [10], -4.31%; in experiment [11] it was -3.05%; in experiment [12] it was 5.34%; in experiment [13], 5.31%; in experiment [20] it was -6.53%. Further, the inhibition in [15] is 0.89%; in [16], 3.79%; in experiment [17], 2.92%; in [18], 3.51%; in experiment [19], -4.15%.
Turning to `NC(=O)Cc1ccccc1Oc1nccc(-c2c(-c3ccc(F)cc3)ncn2C2CCNCC2)n1`, the inhibition in experiment [1] was 1.22%; in [2] it was 3.44%; in experiment [3], 2.54%; in [4], 5.28%; in [5], 1.28%; in experiment [6] it was 1.36%. The inhibition in [7] was -0.28%; in experiment [8], 0.18%; in [9] it was 1.47%; in experiment [10], 2.4%; in [11], 2.13%; in experiment [12], 2.65%. Moreover, the inhibition came out at 5.75% in experiment [13]; 3.37% in experiment [14]; 3.6% in [20]; 5.96% in [15]; 6.34% in experiment [16]; 0.84% in experiment [17]. Moreover, the inhibition in experiment [18] worked out at 1.69%; in experiment [19], 1.33%.
